Results published in PubChem BioAssay (NCATS).
Activity calls are given as the source filed them. Calls follow the shape of the dose curve; as a rule, active = well fitted curve in the direction sought with a large enough effect; inconclusive = small, poorly fitted or top-dose-only effect, or effect the other way, or another doubt; inactive = no such curve, though single readings can be large or run the other way.

Test: Inducers of the Endoplasmic Reticulum Stress Response (ERSR) in human glioma: Validation (AID 504836)
Conditions: human glioma cells, ER stress response reporter; series mostly up to 38.3 µM
Outline: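 Stably transfected U87-MG human glioma cells carrying a GRP78-based luminescent sensor were seeded at 1000 cells/well, pin-dosed with compounds and incubated 16 h. Luciferase reagent was then added, and end-point luminescence was read after 10 min at room temperature.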

**Q.** For CCOC(=O)C1=C[C@]2(CC)CCCN3CCc4c(n1c1ccccc41)[C@@H]32, which outcome is on record?
**A.** Its outcome is “inactive”.

**Q.** For Cc1ccc(=O)n(-c2ccccc2)c1, which outcome is on record?
**A.** The outcome was “inactive”.

**Q.** Which outcome does the source give for COc1ccccc1N1CCN(CC(O)COc2cccc3ccccc23)CC1 (stereo not drawn) here?
**A.** Its outcome is “inactive”.

**Q.** With C=Cc1c(C)c2cc3[nH]c(cc4nc(cc5nc(cc1[nH]2)C(C)=C5CCC(=O)O)C(CCC(=O)O)=C4C)c(C)c3C=C as the molecule, how does the outcome read?
**A.** The outcome was “inactive”.

**Q.** With c1cnc(N2CCN(Cc3ccc4c(c3)OCO4)CC2)nc1 as the molecule, how does the outcome read?
**A.** Its outcome is “inactive”.

**Q.** Which outcome does the source give for Cn1c(=O)c2c(ncn2C)n(C)c1=O here?
**A.** Its outcome is “inactive”.

**Q.** With CN(C)CCOC(c1ccccc1)c1ccccc1 as the molecule, how does the outcome read?
**A.** The outcome was “inactive”.

**Q.** For COc1ccc(CN(CCN(C)C)c2ccccn2)cc1, which outcome is on record?
**A.** Its outcome is “inactive”.

**Q.** Which outcome does the source give for C[N+](C)(C)CCOC(=O)CCC(=O)OCC[N+](C)(C)C here?
**A.** The outcome was “inactive”.

**Q.** With CSc1ccc2c(c1)C(N1CCN(C)CC1)Cc1ccccc1S2 (stereo not drawn) as the molecule, how does the outcome read?
**A.** Its outcome is “inactive”.

**Q.** For NC(N)=NCCC[C@H](N)C(=O)O, which outcome is on record?
**A.** The outcome was “inactive”.

**Q.** For COc1nc(C)nc(Cl)c1NC1=NCCN1, which outcome is on record?
**A.** The outcome was “inactive”.

**Q.** Which outcome does the source give for CC(C)(C)c1ccc(C(=O)CCCN2CCC(OC(c3ccccc3)c3ccccc3)CC2)cc1 here?
**A.** The outcome was “inactive”.

**Q.** Which outcome does the source give for c1cc(CN2CCCCC2)cc(OCCCNc2nc3ccccc3s2)c1 here?
**A.** Its outcome is “inactive”.

**Q.** For COc1ccc2c(c1)c(CC(=O)O)c(C)n2C(=O)c1ccc(Cl)cc1, which outcome is on record?
**A.** Its outcome is “inactive”.

**Q.** Which outcome does the source give for CC1=C(C)C(=O)C(CCCCC#CCCCC#CCO)=C(C)C1=O here?
**A.** The outcome was “inactive”.

**Q.** Which outcome does the source give for C[C@]12CCC(=O)C=C1CC[C@@H]1[C@@H]2C(=O)C[C@@]2(C)[C@H]1CC[C@]2(O)C(=O)CO here?
**A.** The outcome was “inactive”.

**Q.** With Cc1nc2sccn2c(=O)c1CCN1CCC(=C(c2ccc(F)cc2)c2ccc(F)cc2)CC1 as the molecule, how does the outcome read?
**A.** The outcome was “inactive”.
